Screening results (PubChem BioAssay)
In the library only some 17% were active in any assay of this set; here they are far more common.
TGFb SMAD3 inh: qHTS for Inhibitors of TGF-b; HepG2 CAGA-GFP TGF-b/SMAD3 reporter, GFP fluorescence, 18 h; TGF-beta stimulated, 500 pg/mL final; AID 588855, 2011; Potency, µM (highest dose often 46.1 µM), for the others: top-dose activity, negative = inhibition, hits mostly inhibitors; 410,000 tested, 1.2% active; further: on the % scale 0 is the no-effect control and ±100 the full control effect; nearly all actives have a fitted effect of over 65% in size
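Cell-based qHTS in HEPG2 carrying a CAGA-GFP Smad reporter; compounds added before 500 pg/mL final TGF-beta, 18 h incubation at 37 degrees C, GFP fluorescence quantified per cell by imaging cytometry.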
HepG2 viability: qHTS for Inhibitors of TGF-b: Cytotox Counterscreen; 410,000 tested, 0.76% active; AID 588856, 2011; Potency, µM (doses to about 46.1 µM), inactives show top-dose activity change, negative = cytotoxicity, most hits filed as cytotoxic; HepG2 CAGA-GFP viability, ATP luminescence, 18 h
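HepG2 CAGA-GFP cells (1000/well, DMEM with 1% FBS) received compound, then TGF-beta at 500 pg/mL final, and were incubated 18 hours at 37 degrees C. Viability was read by CellTiter-Glo luminescence. Media-only wells were set as complete cell-killing and DMSO as no toxicity.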
HT1080NT lethal: qHTS for induction of synthetic lethality in tumor cells producing 2HG: qHTS for the HT-1080-NT fibrosarcoma cell line. HT-1080-NT fibrosarcoma viability, CellTiter-Glo ATP luminescence, 48 h. 360,000 tested, 1.6% active. Potency, µM (titrated, usually from 46.1 µM), without a hit: at the top dose activity, negative = less viability, hits mostly cytotoxic;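 further: NT is the 2HG producing partner of a matched IDH1 knockdown line; 0% = DMSO-treated cells and -100% = media-only wells without cells; nearly all actives have a fitted effect of over 55% in size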
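Viability of the 2HG-overproducing fibrosarcoma line after 48 hours of compound exposure at 37 degrees C was determined by luminescence with CellTiter-Glo, and concentration-effect curves were then fitted and categorized.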
HT1080 IDH1KD tx: qHTS for induction of synthetic lethality in tumor cells producing 2HG: qHTS for the HT-1080-IDH1KD cell line. Potency, µM (series often up to 46.1 µM), inactives show at the top dose activity, negative = toxicity, most hits filed as cytotoxic. 360,000 tested, 2% active. HT-1080 IDH1 knockdown viability, ATP luminescence, 48 h;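 further: 0% = DMSO wells and -100% = cell-free medium wells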
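IDH1KD HT-1080 cells, 750/well, RPMI + 5% FBS; compound pinned after 2 h settling; 48 h, 37 °C; CellTiter-Glo luminescence; % activity normalised to DMSO and no-cell wells; curves fitted, classed by r2 and efficacy.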
DT40 TDP1 CPT: qHTS for Inhibitors of human tyrosyl-DNA phosphodiesterase 1 (TDP1): qHTS in cells in presence of CPT | AID 686979, 2013 | Potency, µM (highest dose often 46.2 µM), for inactives: top-dose activity change, negative = growth inhibition, actives largely listed as inhibitors | chicken DT40 Tdp1-/-;hTDP1 cells + 20 nM CPT, ATP luminescence, 48 h | 420,000 tested, 12% active; further: on the % scale 0 is the no-effect control and ±100 the full control effect; nearly all actives have a fitted effect of over 55% in size
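Chicken DT40 Tdp1-/- cells complemented with human TDP1, 400 cells/well, exposed to compounds plus 20 nM camptothecin for at least 48 h at 37 C; viability read as ATP content by CellTiter-Glo luminescence.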
TDP1 cell noCPT: qHTS for Inhibitors of human tyrosyl-DNA phosphodiesterase 1 (TDP1): qHTS in cells in absence of CPT; DT40 Tdp1-/- hTDP1 cells, no CPT, ATP luminescence, 48 h; Potency, µM (series often up to 46.2 µM), for inactives: top-dose activity change, negative = growth inhibition, actives largely listed as inhibitors; 420,000 tested, 15% active; further: on the % scale 0 is the no-effect control and ±100 the full control effect; nearly all actives have a fitted effect of over 55% in size
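Luminescent ATP content (CellTiter-Glo) served as the growth readout. Knockout chicken DT40 cells expressing human TDP1 were exposed to compounds without camptothecin for a minimum 48 hr at 37 °C.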
* = called active by the depositor; ? = inconclusive; . = not tested or not shown; [ ] = dose if it differs, or a comment. The call rests on the fitted dose curve; in most records, active means well fitted curve in the direction sought with a large enough effect; inconclusive means small, poorly fitted or top-dose-only effect, or another doubt; inactive means no such curve, though single readings can be large; an effect the other way counts as inactive or inconclusive. Potency means the concentration at half of the fitted maximal effect.

SMILES	TGFb SMAD3 inh	HepG2 viability	HT1080NT lethal	HT1080 IDH1KD tx	DT40 TDP1 CPT	TDP1 cell noCPT
O=C(CN1CCN(C(c2ccccc2)c2ccccc2)CC1)N1CCN(c2ccccc2)CC1	?	-62.3%	1.1%	-8.9%	?	18.4µM*
CCOC(=O)c1cccc(NC(=O)C2CCCN(S(=O)(=O)c3c(C)nn(C)c3C)C2)c1 (stereo not drawn)	-14.0%	-3.2%	-5.6%	-4.8%	20.6µM*	?
CCOC(=O)C1CCCN(Cc2cn3c(-c4cccc(Br)c4)nnc3s2)C1 (stereo not drawn)	-16.2%	-24.0%	.	.	-20.7%	?
O=C(O)c1cc(N(Cc2ccccc2O)Cc2cc(O)ccc2O)ccc1O	.	.	.	.	?	20.6µM*
CCCCCCCCN1C(=O)[C@H](CC(=O)N2CCN(C(=O)OCC)CC2)C[C@@]2(C(=O)OC)CC(C)(C)CC=C12	.	.	?	?	13µM*	13µM*
O=C(N/N=C/c1ccc(O)c(O)c1)N/N=C/c1ccc(O)c(O)c1	0.1%	-8.1%	-10.8%	-20.2%	-20.8%	?
Cc1ccc(NC(=O)C2CCN(C(=O)c3ccccc3C)CC2)cc1	-19.4%	17.5%	-1.9%	-7.0%	1.0%	-28.4%
COCCCNC(=O)C1CCN(c2cc(C)nc3c(-c4ccc(OC)c(OC)c4)c(C)nn23)CC1	-14.0%	7.2%	.	.	-18.0%	16.4µM*
N#Cc1nc(N)nc(N2CCCCC2)n1	?	0.4%	.	.	?	?
Cc1ccc2c(=O)cc(C(=O)Nc3sc4c(c3C(=O)NCc3ccco3)CCC4)oc2c1	-10.3%	-34.7%	.	.	-6.0%	-22.4%
CC(=O)Nc1cccc(-c2ccnc3c2CC(C(=O)Nc2ccc(Cl)cc2)O3)c1 (stereo not drawn)	31.7%	-17.1%	?	20.6µM*	16.4µM*	16.4µM*
O=S(=O)(/N=C(\Sc1ccccc1)c1ccccc1)c1ccc(Cl)cc1	0.0%	0.3%	0.8%	-23.6%	12.6µM*	11.2µM*
CCc1cccc(NC(=O)CSc2n[nH]c(-c3ccccc3Cl)n2)c1	-61.1%	-29.4%	.	.	?	?
CCN(CC)CCN(C(=O)c1ccc2c(c1)CCCC2)c1nc2ccc(F)cc2s1	8.4%	-32.3%	-22.1%	-21.0%	?	?
CCN(CC(=O)N1CCCCCC1)S(=O)(=O)c1ccc(Cl)cc1	-0.6%	11.8%	5.0%	14.0%	-27.6%	-19.1%
CCCCNC(=O)CCn1c(=O)c2ccccc2n(CC(=O)NCCc2ccc(OC)c(OC)c2)c1=O	-25.9%	-30.6%	3.4%	7.1%	2.1%	-23.5%
COc1ccc(CC(=O)NCCc2csc(-c3cccc(C)c3)n2)cc1	-23.6%	-23.8%	.	.	?	?
COCCCNc1nc(CC(C)C)nc2c1nnn2Cc1ccccc1	-4.0%	-25.7%	4.0%	4.5%	-29.3%	?
COc1cccc(-c2cc(C(=O)NCC3CCCO3)on2)c1 (stereo not drawn)	19.1%	7.5%	14.3%	21.6%	14.3%	5.3%
COc1ccc(CCN(Cc2cc3cc(C)cc(C)c3nc2Cl)C(=O)C2CC2)cc1	?	-31.4%	?	?	?	16.4µM*
CCn1c(CNC(=O)COc2ccc(C(C)C)cc2)nnc1SCC(=O)Nc1ccccc1C(C)C	-29.2%	-29.9%	?	?	16.4µM*	16.4µM*
O=C(c1cc(COc2ccc3ncccc3c2)on1)N1CCC(O)CC1	0.9%	-5.2%	-2.4%	-1.7%	16.4µM*	8.2µM*
Cc1ccc2nc(SCCC(=O)O)cc(C)c2c1	2.7%	-41.9%	0.9%	8.9%	-10.4%	0.6%
CCc1cccc(C)c1NC(=S)NCc1ccc2[nH]c(C)cc2c1	1.6%	4.7%	0.9%	-16.8%	23.1µM*	18.4µM*
Cc1ccc(C)c(-c2cc(C(=O)N/N=C/c3cccnc3)c3ccccc3n2)c1	72.6%	-9.8%	-21.6%	-23.9%	?	?
SMILES	TGFb SMAD3 inh	HepG2 viability	HT1080NT lethal	HT1080 IDH1KD tx	DT40 TDP1 CPT	TDP1 cell noCPT
CCN(C(=O)CCCCC(=O)N(CC)c1ccccc1)c1ccccc1	13.7%	-15.1%	14.0%	6.6%	?	18.4µM*
O=C(NC1CCCCC1)C(CCc1ccccc1)N1CCOCC1 (stereo not drawn)	-18.4%	-19.4%	26.4%	15.4%	4.6%	0.8%
Cc1ccc(N(Cc2ccccc2)C(=O)c2cc(S(=O)(=O)N3CCOCC3)ccc2Cl)cc1	?	-12.5%	-21.1%	-17.3%	11.6µM*	7.31µM*
CC(C)(C)c1cc(C(C)(C)C)c2oc(=O)c(-c3nc4ccccc4[nH]3)cc2c1	27.9%	-2.1%	.	.	9.2µM*	8.2µM*
CCN(CC(=O)Nc1ccccc1C(F)(F)F)CC(=O)c1[nH]c(C)c(C(C)=O)c1C	-15.8%	-24.9%	-5.4%	-2.6%	23.1µM*	16.4µM*
CC(C)(C)c1ccc(C(=O)N/N=C/c2ccccn2)cc1	?	-13.5%	?	?	9.2µM*	5.8µM*
Cn1ncc2c(N3CCN(c4ccc(Cl)c(Cl)c4)CC3)ncnc21	?	-7.3%	?	?	10.3µM*	7.31µM*
COc1cccc(OCc2cc(C(=O)N3CCN(C4CCCC4)CC3)no2)c1	-12.4%	33.4%	-7.9%	-4.4%	-6.7%	-12.1%
CCn1nc(C)c(CN2CCCC(CO)(Cc3cccc(Cl)c3)C2)c1C (stereo not drawn)	?	-42.3%	-1.9%	0.3%	?	16.4µM*
CN(C(=O)COC(=O)/C=C/c1ccc(Cl)c(Cl)c1)c1c(N)n(Cc2ccccc2)c(=O)[nH]c1=O	-15.6%	-32.0%	0.7%	0.0%	9.2µM*	16.4µM*
NC(=O)c1ccsc1NC(=O)c1ccc([N+](=O)[O-])o1	?	-1.6%	?	?	13µM*	8.2µM*
